In PubChem BioAssay (EPA / NIEHS) one finds AC50 and outcome data, which are given here for 12 compounds.

Test [1] deals with human Thromboxane A2 Receptor (TXA2), TBXA2R (gene 6915) (UniProt P21731). In words: NVS_GPCR_hTXA2: NovaScreen (NVS) G Protein-Coupled Receptor Assay for human Thromboxane A2 Receptor (TXA2) (AID 2283282).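 Also: actives reduce bound radioligand signal relative to DMSO baseline.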 The method in brief:
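Human platelet membranes tested for radioligand displacement by filtration and scintillation counting 1 h post-dose. Screened in duplicate at 25 uM; activity fitted as signal loss relative to DMSO.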

Test [2] has as its target human Orphanin, Opioid Related Nociceptin Receptor 1 (ORL1), OPRL1 (gene 4987) (UniProt P41146). In words: NVS_GPCR_hORL1: NovaScreen (NVS) G Protein-Coupled Receptor Assay for human Orphanin, Opioid Related Nociceptin Receptor 1 (ORL1) (AID 2283283). The method in brief: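 Cell-free binding using HEK293-derived receptor protein: radioligand displacement measured by filter scintillation 1 hour after dosing. Primary testing at 25 uM in duplicate, followed by singleton concentration series up to 50 uM; DMSO served as negative control.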

Test [3] has as its system rabbit Platelet Activating Factor Receptor (PAF), gene 100354046. In words: NVS_GPCR_rabPAF: NovaScreen (NVS) G Protein-Coupled Receptor Assay for rabbit Platelet Activating Factor Receptor (PAF) (AID 2283287). The method in brief:
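Rabbit platelet membrane preparation; radioligand displacement read by filter-based scintillation counting 1 h after dosing, loss of signal versus DMSO. Primary screen in duplicate at 25 uM, actives followed up in concentration series.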

The target of test [4] is rat Adrenergic, Alpha 1, Non-selective Receptor (Adra1), Adra1a (gene 29412) (UniProt P43140). Nature of the test: NVS_GPCR_rAdra1_NonSelective: NovaScreen (NVS) G Protein-Coupled Receptor Assay for rat Adrenergic, Alpha 1, Non-selective Receptor (Adra1) (AID 2283289). The method in brief:
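Chemicals first screened in duplicate at 25 uM, then actives tested in concentration series up to 50 uM. Binding measured as displacement of radioligand from rat forebrain membrane receptors, 1 h, filtration with scintillation readout; DMSO baseline.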

Test [5] deals with human Opioid Receptor Mu (Opiate Mu), OPRM1 (gene 4988) (UniProt P35372). In words: NVS_GPCR_hOpiate_mu: NovaScreen (NVS) G Protein-Coupled Receptor Assay for human Opioid Receptor Mu (Opiate Mu) (AID 2283290).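 Also: hits lower bound tracer signal versus DMSO meaning displacement of the ligand.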 The gist of the method: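 Primary screen in duplicate at 25 uM, with actives followed in concentration series. CHO-derived receptor membranes, cell-free; bound radioligand read by scintillation counting after filtration at 2.5 h, decrease scored against DMSO.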

The target in test [6] is mouse Cholecystokinin, CCK2 Receptor (CCKB), Cckbr (gene 12426) (UniProt P56481). Nature of the test: NVS_GPCR_mCKKBCentral: NovaScreen (NVS) G Protein-Coupled Receptor Assay for mouse Cholecystokinin, CCK2 Receptor (CCKB) (AID 2283293). The method in brief: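 Mouse forebrain membrane preparation incubated 2 h with chemical and radioligand; bound radioactivity counted after filtration. Single-concentration duplicate screen at 25 uM, then concentration series to 50 uM max for hits, DMSO as baseline.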

Test [7] has as its target guinea pig Serotonin, 5-Hydroxytryptamine Receptor 4 (5HT4), HTR4 (gene 100135548) (UniProt O70528). Nature of the test: NVS_GPCR_g5HT4: NovaScreen (NVS) G Protein-Coupled Receptor Assay for guinea pig Serotonin, 5-Hydroxytryptamine Receptor 4 (5HT4) (AID 2283294). The gist of the method: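 Compounds first screened in duplicate at 25 uM, actives followed up in concentration series. Binding measured as displacement of specific radioligand from guinea pig striatal membranes, 1 h, filter-based scintillation read-out versus DMSO baseline.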

Test [8] addresses rat Serotonin, 5-Hydroxytryptamine Receptor (5HT), Non-Selective Binding, Htr1a (gene 24473) (UniProt P19327). Nature of the test: NVS_GPCR_r5HT_NonSelective: NovaScreen (NVS) G Protein-Coupled Receptor Assay for rat Serotonin, 5-Hydroxytryptamine Receptor (5HT), Non-Selective Binding (AID 2283295). The gist of the method:
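Rat cortex membrane preparation incubated 1 h with radioligand and test chemical; bound radioactivity counted after filtration. Screening began in duplicate at 25 uM with concentration-series follow-up; fitting relative to DMSO.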

Test [9] has as its target rat Adrenergic, Alpha 1A Receptor (Adra1A), Adra1a (gene 29412) (UniProt P43140). In words: NVS_GPCR_rAdra1A: NovaScreen (NVS) G Protein-Coupled Receptor Assay for rat Adrenergic, Alpha 1A Receptor (Adra1A) (AID 2283296). The method in brief:
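Filter radiodetection after 1 h competitive binding on CEC-pretreated rat cortical membranes. Duplicate single-point screening at 25 uM; active chemicals retested across concentration series.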

Test [10] relates to rat Adrenergic, Alpha 1B Receptor (Adra1B), gene 24173. In words: NVS_GPCR_rAdra1B: NovaScreen (NVS) G Protein-Coupled Receptor Assay for rat Adrenergic, Alpha 1B Receptor (Adra1B) (AID 2283297). The method in brief:
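Filter-binding radioligand competition on membranes from rat liver, read after 1 h by scintillation counting. Single-concentration duplicate screen at 25 uM, followed by concentration-response on actives, normalised to DMSO.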

Test [11] has as its target rat Histamine Receptor (H3), Hrh3 (gene 85268) (UniProt Q9QYN8). Nature of the test: NVS_GPCR_rH3: NovaScreen (NVS) G Protein-Coupled Receptor Assay for rat Histamine Receptor (H3) (AID 2283303). The gist of the method:
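Filter-binding radioligand competition on rat forebrain membranes, 1 h incubation; compounds screened at 25 µM in duplicate and followed in concentration series to 50 µM, loss of bound signal vs DMSO.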

In the next test the target is Adra2b (gene 24174) (UniProt P19328). Nature of the test: NVS_GPCR_rmAdra2B: NovaScreen (NVS) G Protein-Coupled Receptor Assay for hybird cells Adrenergic, Alpha 2B Receptor (Adra2B) (AID 2283306). The method in brief:
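Compounds screened first at 25 uM in duplicate, with actives followed up in concentration-response; specific radioligand displacement from hybrid neuroglioma/blastoma cell membrane preparations measured by filter scintillation counting after 1 h, normalized to DMSO.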

Test [12] concerns the target rat Adrenergic Receptor, Alpha 2 (Adra2), Non-selective Binding, Adra2a (gene 25083) (UniProt P22909). In words: NVS_GPCR_rAdra2_NonSelective: NovaScreen (NVS) G Protein-Coupled Receptor Assay for rat Adrenergic Receptor, Alpha 2 (Adra2), Non-selective Binding (AID 2283299). The method in brief: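 Filter-based scintillation counting of radioligand binding to rat cortical membrane receptors, measured 1.25 hours post-dosing; loss of signal versus DMSO indicates displacement. Initial single-concentration duplicate at 25 uM, then concentration series.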

The subject of test [13] is 5-hydroxytryptamine receptor 2C (pig). Nature of the test: NVS_GPCR_p5HT2C: NovaScreen (NVS) G Protein-Coupled Receptor Assay for pig Serotonin, 5-Hydroxytryptamine Receptor 2C (5HT2C) (AID 2283288). The method in brief: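 Radioligand displacement on membranes from pig choroid plexus, detected by filter scintillation counting after 1 h. Tested first at a single 25 uM in duplicate, then in concentration-response for actives; DMSO served as baseline.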

Test [14] deals with mouse Cholecystokinin, CCK1 Receptor (CCKA), Cckar (gene 12425) (UniProt O08786). Nature of the test: NVS_GPCR_mCCKAPeripheral: NovaScreen (NVS) G Protein-Coupled Receptor Assay for mouse Cholecystokinin, CCK1 Receptor (CCKA) (AID 2283285). The gist of the method: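 Chemicals were first screened in duplicate at 25 uM, with those meeting threshold (e.g., 30% inhibition) retested in singleton concentration series to 50 uM maximum. Binding of radioligand to mouse pancreatic membranes was read after 2 h by filtration and scintillation counting.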

Test [15] has as its target rat Serotonin, 5-Hydroxytryptamine Receptor 1 (5HT1), Non-Selective Binding, Htr1a (gene 24473) (UniProt P19327). In words: NVS_GPCR_r5HT1_NonSelective: NovaScreen (NVS) G Protein-Coupled Receptor Assay for rat Serotonin, 5-Hydroxytryptamine Receptor 1 (5HT1), Non-Selective Binding (AID 2283286). The gist of the method:
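Binding of a radioligand to rat cortex membranes is read by filtration and scintillation counting after 1 h. Compounds were screened at 25 uM in duplicate. Actives were then titrated to a top of 50 uM. DMSO is the baseline.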

Test [16] addresses rat Adrenergic Receptor, Beta (Adrb), Non-selective Binding, Adrb1 (gene 24925) (UniProt P18090). Nature of the test: NVS_GPCR_rAdrb_NonSelective: NovaScreen (NVS) G Protein-Coupled Receptor Assay for rat Adrenergic Receptor, Beta (Adrb), Non-selective Binding (AID 2283298). The method in brief:
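Rat cortical membranes incubated 1 h with beta-adrenergic radioligand and test chemical; bound ligand measured by filtration and scintillation counting. Screen at 25 uM duplicate, then concentration series with 50 uM maximum; loss of signal versus DMSO.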

Test [17] deals with human Vasopressin 1A Receptor (V1A), AVPR1A (gene 552) (UniProt P37288). Nature of the test: NVS_GPCR_hV1A: NovaScreen (NVS) G Protein-Coupled Receptor Assay for human Vasopressin 1A Receptor (V1A) (AID 2283284). The gist of the method: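 Single-concentration duplicate screen at 25 uM, with concentration-response follow-up (top 50 uM) for actives. The assay measured displacement of a radioligand from human platelet-derived receptor after 1.5 h, detected by filtration and scintillation counting.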

Results filed as inconclusive are left out. Activity calls are given as the source filed them. The calls were made as follows: active = hit-call score of the fitted dose curve at least 0.9, where 1 is the maximum; inconclusive = response in the unintended direction; inactive = score below 0.9.

Chain of rat Adrenergic Receptor, Beta (Adrb), Non-selective Binding, Adrb1 (gene 24925) (P18090 whole entry, looked up): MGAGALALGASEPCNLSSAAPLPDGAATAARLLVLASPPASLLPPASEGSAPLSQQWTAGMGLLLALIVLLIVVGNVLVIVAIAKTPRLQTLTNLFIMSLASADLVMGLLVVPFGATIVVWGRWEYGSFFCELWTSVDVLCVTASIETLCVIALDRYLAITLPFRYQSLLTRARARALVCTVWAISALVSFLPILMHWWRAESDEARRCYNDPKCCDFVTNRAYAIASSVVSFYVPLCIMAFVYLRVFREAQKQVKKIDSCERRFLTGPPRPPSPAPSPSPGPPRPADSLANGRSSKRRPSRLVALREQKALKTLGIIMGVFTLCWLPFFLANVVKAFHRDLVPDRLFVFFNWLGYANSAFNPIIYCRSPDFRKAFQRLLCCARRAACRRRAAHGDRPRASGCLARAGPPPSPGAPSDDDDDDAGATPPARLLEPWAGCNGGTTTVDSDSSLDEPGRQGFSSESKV
Chain of rat Adrenergic, Alpha 1, Non-selective Receptor (Adra1), Adra1a (gene 29412) (P43140 whole entry, looked up): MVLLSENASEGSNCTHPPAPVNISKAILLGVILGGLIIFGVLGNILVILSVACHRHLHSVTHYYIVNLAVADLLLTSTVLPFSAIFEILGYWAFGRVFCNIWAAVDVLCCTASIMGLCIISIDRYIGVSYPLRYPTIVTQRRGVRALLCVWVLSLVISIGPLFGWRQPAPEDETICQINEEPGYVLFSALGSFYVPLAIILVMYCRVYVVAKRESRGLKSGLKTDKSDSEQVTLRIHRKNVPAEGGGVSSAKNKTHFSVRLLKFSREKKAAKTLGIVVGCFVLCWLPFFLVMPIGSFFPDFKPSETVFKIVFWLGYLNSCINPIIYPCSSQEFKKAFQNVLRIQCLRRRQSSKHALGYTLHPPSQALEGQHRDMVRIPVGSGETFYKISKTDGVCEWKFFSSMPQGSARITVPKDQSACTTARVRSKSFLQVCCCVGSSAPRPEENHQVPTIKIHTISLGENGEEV
Chain of Adra2b (gene 24174) (P19328 whole entry, looked up): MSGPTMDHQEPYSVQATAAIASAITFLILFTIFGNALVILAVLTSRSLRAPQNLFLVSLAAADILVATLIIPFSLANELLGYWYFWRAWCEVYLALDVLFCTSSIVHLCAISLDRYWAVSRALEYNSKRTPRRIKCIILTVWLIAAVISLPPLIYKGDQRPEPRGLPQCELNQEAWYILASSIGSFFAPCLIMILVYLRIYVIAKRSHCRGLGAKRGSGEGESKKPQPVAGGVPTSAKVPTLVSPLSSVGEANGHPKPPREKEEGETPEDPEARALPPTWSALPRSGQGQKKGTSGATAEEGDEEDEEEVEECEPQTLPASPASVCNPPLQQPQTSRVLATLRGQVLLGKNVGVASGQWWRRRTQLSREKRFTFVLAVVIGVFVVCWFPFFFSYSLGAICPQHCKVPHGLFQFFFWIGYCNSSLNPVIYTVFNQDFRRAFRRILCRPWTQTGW
Chain of mouse Cholecystokinin, CCK1 Receptor (CCKA), Cckar (gene 12425) (O08786 whole entry, looked up): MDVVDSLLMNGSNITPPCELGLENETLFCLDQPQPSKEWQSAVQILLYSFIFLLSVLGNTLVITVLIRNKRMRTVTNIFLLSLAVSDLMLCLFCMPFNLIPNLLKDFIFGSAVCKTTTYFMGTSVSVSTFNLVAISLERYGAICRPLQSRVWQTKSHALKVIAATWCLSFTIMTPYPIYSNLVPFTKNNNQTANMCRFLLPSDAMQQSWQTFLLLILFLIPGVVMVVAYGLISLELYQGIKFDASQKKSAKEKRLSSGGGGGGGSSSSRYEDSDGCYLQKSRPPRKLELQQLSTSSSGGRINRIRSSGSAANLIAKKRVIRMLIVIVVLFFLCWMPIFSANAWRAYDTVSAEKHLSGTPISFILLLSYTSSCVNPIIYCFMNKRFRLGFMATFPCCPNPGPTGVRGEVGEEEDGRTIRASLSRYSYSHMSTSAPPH
Chain of rat Serotonin, 5-Hydroxytryptamine Receptor (5HT), Non-Selective Binding, Htr1a (gene 24473) (P19327 whole entry, looked up): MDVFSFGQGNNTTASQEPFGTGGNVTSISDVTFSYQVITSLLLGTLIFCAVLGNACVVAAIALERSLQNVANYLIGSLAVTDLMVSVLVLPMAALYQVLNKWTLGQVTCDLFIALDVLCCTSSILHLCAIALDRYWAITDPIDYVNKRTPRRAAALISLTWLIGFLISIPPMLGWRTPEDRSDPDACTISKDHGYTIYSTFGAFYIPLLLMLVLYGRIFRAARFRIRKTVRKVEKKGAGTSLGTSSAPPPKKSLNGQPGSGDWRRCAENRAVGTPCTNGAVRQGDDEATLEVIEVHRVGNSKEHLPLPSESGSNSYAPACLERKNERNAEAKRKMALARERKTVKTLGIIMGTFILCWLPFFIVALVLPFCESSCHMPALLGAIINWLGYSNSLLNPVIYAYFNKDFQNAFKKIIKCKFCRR
Chain of human Opioid Receptor Mu (Opiate Mu), OPRM1 (gene 4988) (P35372 whole entry, looked up): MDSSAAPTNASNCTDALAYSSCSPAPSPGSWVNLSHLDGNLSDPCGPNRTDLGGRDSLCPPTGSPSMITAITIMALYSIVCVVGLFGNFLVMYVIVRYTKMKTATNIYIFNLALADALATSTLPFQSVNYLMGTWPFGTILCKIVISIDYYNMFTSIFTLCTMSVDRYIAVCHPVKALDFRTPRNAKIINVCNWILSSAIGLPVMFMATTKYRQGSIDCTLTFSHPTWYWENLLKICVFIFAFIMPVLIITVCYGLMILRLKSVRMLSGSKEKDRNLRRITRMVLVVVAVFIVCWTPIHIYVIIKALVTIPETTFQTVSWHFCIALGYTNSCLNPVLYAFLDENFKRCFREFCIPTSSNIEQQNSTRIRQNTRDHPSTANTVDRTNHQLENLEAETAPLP
Chain of human Thromboxane A2 Receptor (TXA2), TBXA2R (gene 6915) (P21731 whole entry, looked up): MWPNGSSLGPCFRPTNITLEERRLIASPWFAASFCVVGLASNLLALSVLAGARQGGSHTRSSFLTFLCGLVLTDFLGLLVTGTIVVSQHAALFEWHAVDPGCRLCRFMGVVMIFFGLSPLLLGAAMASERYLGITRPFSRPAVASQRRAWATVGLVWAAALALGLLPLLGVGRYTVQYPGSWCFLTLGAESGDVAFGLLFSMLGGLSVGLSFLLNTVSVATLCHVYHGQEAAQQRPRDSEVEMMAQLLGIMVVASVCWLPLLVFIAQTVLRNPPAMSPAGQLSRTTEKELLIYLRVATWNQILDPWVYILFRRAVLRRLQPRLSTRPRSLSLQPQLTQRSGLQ
Chain of rat Adrenergic Receptor, Alpha 2 (Adra2), Non-selective Binding, Adra2a (gene 25083) (P22909 whole entry, looked up): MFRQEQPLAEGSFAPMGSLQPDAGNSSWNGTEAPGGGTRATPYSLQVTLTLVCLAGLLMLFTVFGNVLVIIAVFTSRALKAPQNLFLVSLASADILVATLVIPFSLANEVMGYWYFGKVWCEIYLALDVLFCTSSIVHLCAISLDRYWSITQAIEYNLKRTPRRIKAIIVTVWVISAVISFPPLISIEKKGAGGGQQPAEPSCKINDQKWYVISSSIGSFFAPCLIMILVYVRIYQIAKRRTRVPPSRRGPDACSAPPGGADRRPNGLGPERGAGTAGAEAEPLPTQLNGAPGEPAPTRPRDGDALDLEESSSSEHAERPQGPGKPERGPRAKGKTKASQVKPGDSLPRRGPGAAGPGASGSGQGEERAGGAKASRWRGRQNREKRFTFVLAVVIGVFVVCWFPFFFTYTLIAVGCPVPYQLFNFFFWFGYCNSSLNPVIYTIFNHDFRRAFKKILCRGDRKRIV
Chain of rat Adrenergic, Alpha 1A Receptor (Adra1A), Adra1a (gene 29412) (P43140 whole entry, looked up): as the sequence (P43140 whole entry, looked up) above
Chain of rat Serotonin, 5-Hydroxytryptamine Receptor 1 (5HT1), Non-Selective Binding, Htr1a (gene 24473) (P19327 whole entry, looked up): as the sequence (P19327 whole entry, looked up) above
Chain of rat Histamine Receptor (H3), Hrh3 (gene 85268) (Q9QYN8 whole entry, looked up): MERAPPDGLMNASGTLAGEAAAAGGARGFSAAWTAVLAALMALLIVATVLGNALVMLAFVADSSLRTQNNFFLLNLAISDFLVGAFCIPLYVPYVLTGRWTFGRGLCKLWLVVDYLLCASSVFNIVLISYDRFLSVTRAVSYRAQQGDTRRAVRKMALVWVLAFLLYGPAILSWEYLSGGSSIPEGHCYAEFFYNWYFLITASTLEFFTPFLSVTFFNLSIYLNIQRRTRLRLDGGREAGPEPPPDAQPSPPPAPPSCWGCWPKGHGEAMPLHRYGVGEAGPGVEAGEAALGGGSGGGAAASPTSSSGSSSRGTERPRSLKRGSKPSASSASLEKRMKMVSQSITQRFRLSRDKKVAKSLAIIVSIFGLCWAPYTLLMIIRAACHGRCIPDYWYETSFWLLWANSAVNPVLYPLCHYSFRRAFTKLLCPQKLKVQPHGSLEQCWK

Consider `O=C(O)c1cc(N=Nc2ccc(S(=O)(=O)Nc3ccccn3)cc2)ccc1O`, for which, in test [1], the AC50 (in general, the concentration giving half of the maximal activity seen) is 9.98 µM (active).

`CNS(=O)(=O)c1cc(C(=O)N2CCC(CCN3C4CCC3CC(n3c(C)nc5ccccc53)C4)(c3cccc(F)c3)CC2)c(Cl)cc1F` (stereo unspecified): the outcome in [2], in [6], in test [7] and in test [8] was inactive. Moreover, the AC50 in test [3] is 1.33 µM (active); in [4], 1.92 µM (active); in test [5], 4.96 µM (active); in test [9] it was 14.9 µM (active); in test [10] it was 2.1 µM (active); in test [11] it was 1.85 µM (active). Moreover, the AC50 with Adra2b (gene 24174) was 7.6 µM (active).

Take `CCC(C)(C)C(=O)O[C@H]1C[C@@H](C)C=C2C=C[C@H](C)[C@H](CC[C@@H]3C[C@@H](O)CC(=O)O3)[C@H]21`: the result in [1], in test [5] and in test [12] was inactive.

Regarding `O=C(O)CC(O)C(=O)O` (stereo unspecified), the call in test [2], in test [13], in [5] and in test [8] was inactive.

For the compound `COc1ccc(/C=C/S(=O)(=O)NC(=O)c2ccc(C)cc2Cl)cc1`, the AC50 in [14] was 22.7 µM (active).

For `O=P(OC(CCl)CCl)(OC(CCl)CCl)OC(CCl)CCl`, the compound was classed as inactive in [1], in [14] and in [13]. The AC50 in [3] was 8.52 µM (active).

Take `Cc1ccc(N)cc1O`: in [3], the compound was called inactive.

As to `O=C(OC[C@H]1O[C@@H](OC(=O)c2cc(O)c(O)c(OC(=O)c3cc(O)c(O)c(O)c3)c2)[C@H](OC(=O)c2cc(O)c(O)c(OC(=O)c3cc(O)c(O)c(O)c3)c2)[C@@H](OC(=O)c2cc(O)c(O)c(OC(=O)c3cc(O)c(O)c(O)c3)c2)[C@@H]1OC(=O)c1cc(O)c(O)c(OC(=O)c2cc(O)c(O)c(O)c2)c1)c1cc(O)c(O)c(OC(=O)c2cc(O)c(O)c(O)c2)c1`, the result in test [1] was inactive. Besides, the AC50 in test [14] is 12 µM (active).

Consider `CCCN(C1CCN(C(=O)C2CCNCC2)CC1)[C@@H]1CCc2ccc(OC)cc2C1`, for which the AC50 in test [15] is 8.67 µM (active); in [4], 16.1 µM (active); in test [7], 8.99 µM (active); in test [8], 25 µM (active); in [10], 12.8 µM (active); in [16], 18.3 µM (active). Moreover, the concentration at half-maximal activity (AC50) in test [11] is 0.914 µM (active); with Adra2b (gene 24174), 7.66 µM (active).

For `Cc1ccc(O)cc1`, in test [17], the AC50 is 22.1 µM (active). The outcome in test [16] was inactive.

For `CC(C)c1cccc(C(C)C)c1N1C(=O)c2ccc(O)cc2C1=O`, in test [1], the concentration at half-maximal activity (AC50) is 7.4 µM (active).

Consider `O=c1[nH]c2ccc(S(=O)CCN3CCC(Cc4ccc(F)cc4)CC3)cc2o1` (stereo unspecified), for which the compound was classed as inactive in test [15] and in test [16]. The AC50 in test [4] was 1.07 µM (active); in test [8], 5.88 µM (active); in test [9], 3.25 µM (active); in [10], 3.46 µM (active); in test [12], 1.88 µM (active); with Adra2b (gene 24174), 0.609 µM (active).
